# Experimental data: PubChem BioAssay AID1578 (Sanford-Burnham Center for Chemical Genomics, 2009)
# Screen size: about 290,000 compounds; about 3,000 (1%) were called active. Many of the other results were omitted from the sample, so actives are more common in it than they were. A number with no mark means an inactive call. No stated cut-off is given here; in the data, active means inhibition mostly above about 36% (no sharp cut-off); inactive means mostly below about 34%.
# Experiment: NOD1 signaling inhibitors, primary screen, cell-based, luminescence, uHTS (AID 1578);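 further: HEK-293T reporter cells stimulated with the NOD1 agonist gamma-tri-DAP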
# Settings: NOD1-driven NF-kB luciferase reporter cells, at 4 µM, active compounds read high
row,Structure (SMILES),inhibition
1,COc1ccc(C=O)cc1Cn1ccnc1C,62.6% (active)
2,Cc1cc(C(=O)COc2ccc3ccc(=O)oc3c2)c(C)n1Cc1cccs1,22.1%
3,CCCCOc1ccc(CN2CCSCC2)cc1,-28.4%
4,Cc1[nH]c2ccccc2c(=O)c1C(=O)/C=C/c1ccccc1,79.7% (active)
5,COc1cccc(-c2nc(-c3ccccc3)no2)c1,-49.3%
6,Cc1ccsc1/C=N/Nc1cccc(C(=O)O)c1,84% (active)
7,COc1ccc(-c2csc(Nc3ccc(O)cc3)n2)cc1,56.7% (active)
8,O=C(CN1CCN(C(=O)C2CCCO2)CC1)Nc1ccc(F)cc1 (stereo not given),-12%
9,Cc1cccc(N2C(=O)c3cccc4c(N)ccc(c34)C2=O)c1,26.2% (active)
10,CC(=O)C1=C(O)C(=O)N(CCc2ccccc2)C1c1ccccc1[N+](=O)[O-] (stereo not given),-12%
11,O=C(O)/C=C/c1ccc([N+](=O)[O-])o1,-17.7%
12,CCN1C(=O)/C(=C/c2nc3ccccc3c(=O)[nH]2)c2ccccc21,21.1%
13,O=C(NCc1ccccc1)c1ccco1,-12.3%
14,C=CCNc1sc(C(=O)c2ccccc2)c(N)c1-c1nc2ccccc2s1,-19.4%
15,CC(=O)c1ccc(NC(=O)c2cnn3ccccc23)cc1,63.1% (active)
16,COc1ccc(NC(=O)c2cc(S(=O)(=O)N(Cc3ccccc3)c3ccccc3)ccc2Cl)cn1,10.8%
17,Cc1ccc(S(=O)(=O)NC(=NC2CCCCC2)c2ccc(F)cc2)cc1,-31.6%
18,COc1cccc(C(CNC(=O)C(c2ccccc2)c2ccccc2)N(C)C)c1 (stereo not given),-20.7%
19,CCOc1ccc2nc(SCC(=O)N3CCCCCC3)c(C#N)cc2c1,-18.2%
20,CCOc1ccc2nc(SC3CC(=O)N(c4ccc(OC)cc4)C3=O)sc2c1 (stereo not given),15.3%
21,Cc1ccc(NC(=O)CCOc2ccccc2)cc1,-12.7%
22,COc1ccc(OCC(=O)N2CCc3ccccc3C2)cc1,-21.2%
23,CCCCNC(=O)N1CCN(c2ccccc2OC)CC1,-17.5%
24,CCCCN(C)S(=O)(=O)c1cc2c3c(c1)CCC(=O)N3CCC2,-4.1%
25,COc1cc(OC)cc(C(=O)N2CCC3(CC2)NCCc2[nH]cnc23)c1,-20.2%

row,Structure (SMILES),inhibition
1,COc1ccc(NC(=O)NNC(=O)c2ccc(-c3ccccc3)cc2)cc1,-26.8%
2,Cc1cc(C)c(C#N)c(SCC(=O)c2cccs2)n1,-63.4%
3,C=CCN(CC=C)C(=S)NC(=O)c1ccc(C)c(Br)c1,108% (active)
4,O=C(CNC(=O)c1ccco1)NCCCc1ccccc1,17.4%
5,CC(C)(C)NC(=O)N1CCCN(c2ccc(C(F)(F)F)cn2)CC1,-7.3%
6,CC1(C(=O)NNC(=O)c2cccc([N+](=O)[O-])c2)CC1(Br)Br (stereo not given),-8.9%
7,CCCOc1ccc(C(=O)C(CN2CCCC2)c2ccccc2)cc1 (stereo not given),31.5%
8,CCCNC(=O)COC(=O)CCC(=O)c1cccs1,-7.8%
9,Cc1nn(Cc2ccccc2)c(C)c1/C=N/NC(=O)c1cccnc1,25.8%
10,N=C1/C(=C/c2cccs2)C(=O)N=C2SN=C(SCc3ccccc3)N12,80.4% (active)
11,NC(=O)C1=C[C@@H](c2csc3ccccc23)C[C@@H](OCCCCO)O1,-3.6%
12,Cc1cc(C)c2c(N)c(C(=O)c3ccccc3)oc2n1,2%
13,COc1ccc(-c2nc3ccccc3n2Cc2ccccc2)cc1,14.3%
14,COc1ccc(CCNC(=O)C(=O)NCC2OCCN2C(=O)c2ccc(Cl)cc2)cc1OC (stereo not given),-3.4%
15,CNc1ccn(C2CCCO2)c(=O)n1 (stereo not given),1.2%
16,CC1CCc2cc(F)ccc2N1C(=O)CCC(=O)O (stereo not given),-29.7%
17,Cc1ccc(OCCCCNC2CCCC(C)C2C)c(C)c1 (stereo not given),-22.2%
18,Cc1csc(NC(=O)c2cn3ccccc3n2)n1,53.2% (active)
19,COc1cc(/C=C2\C(=O)NN(c3ccccc3)C2=O)cc([N+](=O)[O-])c1O,-38.3%
20,Fc1ccc(Nc2nnc(C(F)(F)F)s2)cc1,3.4%
21,O=C(O)c1cccc(CN2C(=O)S/C(=C/c3ccccc3[N+](=O)[O-])C2=O)c1,3.9%
22,CC(=O)Oc1ccc(/C=C(\NC(=O)c2ccco2)C(=O)Nc2ccc(C(C)=O)cc2)cc1,-31.3%
23,COc1ccc2cc3cc(C(=O)NCCC(C)C)oc3nc2c1,-9.5%
24,O=C(O)CC(C(=O)O)N1C(=O)/C(=C/C=C/c2ccco2)SC1=S (stereo not given),-8.8%
25,CN1CCCN(C(=O)c2ccc(Cl)s2)CC1,-15%

row,Structure (SMILES),inhibition
1,CN1CCN(CCCNc2c(C=O)c(=O)[nH]c3ccccc23)CC1,-5.5%
2,COc1cccc2cc(-c3cc(=O)oc4ccc(OCC(C)=O)cc34)oc12,39%
3,Cc1cccc(NC(=O)CCCN2C(=O)C(c3ccccc3)Oc3cccnc32)c1C (stereo not given),42.2% (active)
4,COc1cc(NC(=O)[C@H](C)NC(=O)N2CCn3c2nc2ccccc23)cc(OC)c1,5.6%
5,CCCCCCCN(C(=O)CCl)c1ccccc1C,27.2%
6,CCCNC(=O)c1onc(CSc2cccc(OC)c2)c1C(=O)NCCC,-4%
7,CCCCN(Cc1ccccc1)S(=O)(=O)c1c(N)n(C)c(=O)n(C)c1=O,-10.5%
8,COc1ccc(C(=O)Nc2cc(-c3nn4c(C)nnc4s3)ccc2C)cc1,-18.2%
9,CC(=O)N(C)c1cccc(-c2ccc3nnc(C)n3n2)c1,-5.9%
10,CN1C2CCC1/C(=C\c1ccccc1F)C(=O)/C2=C/c1ccccc1F,34.2%
11,C/C(=N\Nc1cc(C(F)(F)F)ccc1Cl)c1ccccc1O,15.7%
12,CCC(=O)Nc1ccc(Cl)c(NC(=O)c2ccccc2OC)c1,57.1% (active)
13,CC1CCN(c2nc(-c3ccccc3)c(C#N)c(=O)[nH]2)CC1,34.5%
14,c1ccc(CCNc2ncnc3nc[nH]c23)cc1,16.7%
15,COc1ccc(Cc2nc3ccc(C(=O)N4CCCC4)cc3o2)cc1OC,1.3%
16,CCCc1nc2c([nH]1)c(=O)n(C)c(=O)n2C,-7.1%
17,Cc1ccnc(NC(=O)c2cc(-n3cnnc3)ccc2Cl)c1,-27%
18,CCOC(=O)c1ccc(Cl)c(NC(=O)c2ccc(-c3ccccc3)cc2)c1,104% (active)
19,CCOc1cc(Cl)c(NC(=O)CC)cc1OCC,-18.6%
20,CC1CCc2cc(F)ccc2N1C(=O)CSc1nnc2c(n1)[nH]c1ccc(F)cc12 (stereo not given),25.7%
21,CC(=O)Nc1ccc(S(=O)(=O)NCc2ccc(C)cc2)cc1,2.4%
22,Cc1ccc(C(=O)Nc2ccc(-c3csc(C)n3)cc2)cc1,-53.9%
23,CCOc1ccc(/C=N/n2c(C)nc3ccccc3c2=O)cc1,-12.3%
24,O=C(NCC1CCCO1)c1cc2c([nH]c3ccccc32)c(-c2cccc(Br)c2)n1 (stereo not given),33.6%
25,C=CCN1C(=O)C(CC(=O)O)SC1=Nc1ccc(N=Nc2ccccc2)cc1 (stereo not given),-20.5%

row,Structure (SMILES),inhibition
1,COc1ccc(C(=O)Nc2ccc(N3CCCCC3)cc2)cc1Br,-49%
2,COC(=O)c1cn(NC(=O)c2ccc([N+](=O)[O-])cc2Cl)c(=O)c2ccccc12,-35.6%
3,Clc1ccccc1-c1nn2c(-c3ccncc3)nnc2s1,64.5%
4,Cc1ccc(C)c2sc(NC(=O)CN3C(=O)CCC3=O)nc12,14.9%
5,CC(C)(C)c1[nH]nc2c1C(c1ccncc1)C(C#N)=C(N)O2 (stereo not given),-8.8%
6,Cc1ccc(NC(=S)NNC(=O)c2ccc(N3CCOCC3)c([N+](=O)[O-])c2)cc1C,-2.1%
7,N#CC1=C(S)N(c2ccc(F)cc2)C(c2ccco2)NC1=O (stereo not given),-47.2%
8,CC(C)c1ccccc1NC(=O)COC(=O)c1c2c(nc3ccccc13)CCN(Cc1ccccc1)C2,29.8%
9,Cc1noc(C)c1C(=O)OCC(=O)Nc1ccccc1Oc1ccccc1,-14%
10,O=C(CNC(=O)c1ccc2c(c1)OCO2)N/N=C(Br)/C=C/c1ccccc1,80% (active)
11,CCC(CO)[n+]1c(C)cc(/C=C2\Sc3ccccc3N2Cc2ccccc2)cc1C (stereo not given),75.9% (active)
12,CCN1C(=O)CSc2ccc(C(=O)NCc3ccco3)cc21,-21.5%
13,CCOC(=O)/C(=C/c1ccc(OC(=O)c2ccccc2)cc1)C(C)=O,-13.5%
14,COc1ccc(-c2cc(CNC(=O)CCl)on2)cc1,54.5%
15,CCOC(=O)N1CCC(NC(=S)Nc2ccc3nc(N4CCN(C)CC4)cc(C)c3c2)CC1,3.9%
16,CCc1ccc(/C=C/c2c([N+](=O)[O-])c(=O)n(C)c(=O)n2C)cc1,22.5%
17,CC1=NNC(=O)/C1=C\c1cn(-c2ccccc2)nc1-c1ccccc1,64.7% (active)
18,O=C(CCc1nc(-c2ccccc2)no1)NCc1ccco1,11%
19,Cc1ccccc1-n1nc2c(c1NC(=O)c1c(-c3ccccc3Cl)noc1C)CS(=O)(=O)C2,-10.3%
20,O=C(O)CSc1nnc(CSc2nc3ccccc3s2)n1-c1ccccc1,-26.6%
21,CC1(C)C2CCC1(C)C(OC(=O)C[n+]1ccccc1N)C2 (stereo not given),-14.7%
22,CC(=O)N(C(C)=O)S(=O)(=O)c1ccc(N=NN2CCOCC2)cc1,-25.7%
23,CSC1=C(C#N)C(=O)NC(c2ccc(Cl)cc2)S1 (stereo not given),45% (active)
24,COC(=O)N(NC(=O)C(O)(c1ccccc1)c1ccccc1)c1ccc(C)cc1,-13%
25,CC(C)Oc1ccccc1/C=N/NC(=O)c1ccccc1Cl,0.5%
